Results taken from PubChem BioAssay (Tox21).
Inconclusive results are not listed. Calls of active or inactive are those of the source. Unless noted, calls come from the whole dose curve; as a rule, active = well fitted curve in the direction sought with a large enough effect in the repeat runs; inconclusive = weak or mixed curves; inactive = no such curve, though single readings can be large; an effect the other way counts as inactive or inconclusive.

Legend:
[1] = qHTS assay to identify aromatase inhibitors - cell viability counter screen (AID 743084);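 note: cells stimulated with testosterone during compound exposure; nearly all actives have a fitted effect of over 55% in size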
[2] = biological target: Aryl hydrocarbon receptor (Homo sapiens) (UniProt P35869); assay: qHTS assay to identify small molecule that activate the aryl hydrocarbon receptor (AhR) signaling pathway (AID 743085);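 note: HG2L7.5c1 human HepG2 liver cells with stably integrated DRE-driven firefly reporter; series mostly up to about 70 µM; nearly all actives have a fitted effect of over 15% in size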
Summary of the method: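 Cell line HG2L7.5c1 (human hepatoma, 20× DRE-luc). Plated, 5 h 37C, compound/DMSO added, 24 h 37C. CellTiter-Fluor 30 min 37C → fluorescence; then ONE-Glo 30 min RT → luminescence.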

[3] = qHTS assay to identify small molecule that activate the aryl hydrocarbon receptor (AhR) signaling pathway - cell viability counter screen (AID 743086);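 note: HepG2 liver cells carrying the AhR DRE luciferase reporter; series mostly up to about 70 µM; nearly all actives have a fitted effect of over 45% in size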
Summary of the method: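 Cytotoxicity counter screen: CellTiter-Fluor signal (30 min, 37 C) in 4000 HepG2 cells/well carrying the DRE-luciferase reporter, following 24 h compound exposure at 37 C.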

[4] = biological target: Peroxisome proliferator-activated receptor gamma (Homo sapiens) (UniProt P37231); assay: qHTS assay to identify small molecule agonists of the peroxisome proliferator-activated receptor gamma (PPARg) signaling pathway (AID 743094; active = well fitted activation curve with a large enough effect in the signal ratio in the repeat runs, not every such curve was filed as active; the % refers to the signal ratio)
Summary of the method: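 Following 5 h plating at 37C, PPARg-bla HEK293H cells receive compound or DMSO for 17 h; fluorescence intensity is recorded after LiveBLAzer B/G loading for 1 h at room temperature.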

[5] = biological target: Peroxisome proliferator-activated receptor gamma (Homo sapiens) (UniProt P37231); assay: qHTS assay to identify small molecule antagonists of the peroxisome proliferator-activated receptor gamma (PPARg) signaling pathway (AID 743191; calls by dose curve; note: series mostly up to about 63 µM; nearly all actives have a fitted effect of over 30% in size)
Summary of the method: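 Beta-lactamase reporter under UAS control in HEK293H PPARg-bla cells; compound treatment 17 h at 37C. Read-out: fluorescence intensity after 1 h room-temperature incubation with LiveBLAzer B/G FRET substrate.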

[6] = qHTS assay to identify small molecule antagonists of the peroxisome proliferator-activated receptor gamma (PPARg) signaling pathway - cell viability counter screen (AID 743194); note: nearly all actives have a fitted effect of over 55% in size
Summary of the method: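 Viability was measured as CellTiter-Glo luminescence in GeneBLAzer PPARg UAS-bla HEK293H cells. These cells had been exposed 17 h at 37 C to compounds together with rosiglitazone at 50 nM final, with the beta-lactamase readout taken in the same wells.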

[7] = qHTS assay for small molecule agonists of the antioxidant response element (ARE) signaling pathway (AID 743202; active = well fitted activation curve with a large enough effect in the signal ratio in the repeat runs, not every such curve was filed as active; the % refers to the signal ratio)
Summary of the method: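 An ARE-responsive beta-lactamase gene stably integrated in HepG2 cells serves as reporter. After 5 h plating and 16 h compound incubation at 37 C, fluorescence of the B/G FRET substrate was measured.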

[8] = qHTS assay for small molecule agonists of the antioxidant response element (ARE) signaling pathway - cell viability counter screen (AID 743203; calls by dose curve; note: nearly all actives have a fitted effect of over 55% in size)
Summary of the method: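 Compounds in DMSO were pinned onto ARE-bla HepG2 cells plated 5 hrs earlier at 2,000 cells/well. Sixteen hours later at 37C/5% CO2, CellTiter-Glo was added and luminescence measured after 30 min at room temperature.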

[9] = qHTS assay for small molecule activators of the heat shock response signaling pathway - cell viability counter screen (AID 743209); note: nearly all actives have a fitted effect of over 50% in size
Summary of the method: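 Counter screen for cytotoxicity in HeLa HSE-bla reporter cells. Treatment was 5 h at 37 C; viability was detected by luminescent ATP assay (CellTiter-Glo) in the same wells as the beta-lactamase read.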

[10] = qHTS assay for small molecule activators of the heat shock response signaling pathway (AID 743210; active = well fitted activation curve with a large enough effect in the signal ratio in the repeat runs, with a control signal flat, not every such curve was filed as active; the % refers to the signal ratio;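 note: HeLa cells with beta-lactamase reporter driven by heat shock elements; series mostly up to about 63 µM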)
Summary of the method: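 In HSE-bla HeLa cells, 5 h compound incubation (37 C) precedes addition of LiveBLAzer B/G substrate; after 2.5 h at room temperature, fluorescence intensity indicates reporter induction.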

[11] = qHTS assay to identify small molecule agonists of the peroxisome proliferator-activated receptor delta (PPARd) signaling pathway - cell viability counter screen (AID 743211); note: nearly all actives have a fitted effect of over 55% in size
Summary of the method: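 HEK293H PPARd-bla, 3000 cells/well; 5 h preincubation 37C/5% CO2; cpd in DMSO, 17 h 37C; B/G FRET substrate 2 h RT; CellTiter-Glo 30 min RT, luminescence.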

[12] = qHTS assay to identify small molecule antagonists of the peroxisome proliferator-activated receptor delta (PPARd) signaling pathway - cell viability counter screen (AID 743213); note: nearly all actives have a fitted effect of over 50% in size
Summary of the method: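 Viability counter-screen, qHTS format: PPARd-bla HEK293H, L165041 300 nM final, 17 h compound exposure at 37 C, CellTiter-Glo luminescence after 30 min RT.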

[13] = biological target: Peroxisome proliferator-activated receptor delta (Homo sapiens) (UniProt Q03181); assay: qHTS assay to identify small molecule antagonists of the peroxisome proliferator-activated receptor delta (PPARd) signaling pathway (AID 743215; active = well fitted inhibition curve with a large enough effect in the signal ratio in the repeat runs, not every such curve was filed as active; the % refers to the signal ratio;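 note: cells stimulated with agonist L165041 at 300 nM final during compound exposure; series mostly up to about 62 µM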)
Summary of the method: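 With L165041 present at 300 nM final, compounds were incubated 17 h at 37 C on PPARd UAS-bla HEK293H cells. A FRET-based beta-lactamase substrate was then applied for 2 h at room temperature and fluorescence intensity recorded.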

[14] = biological target: Bile acid receptor (Homo sapiens) (UniProt Q96RI1); assay: qHTS assay to identify small molecule antagonists of the farnesoid-X-receptor (FXR) signaling pathway (AID 743217; active = well fitted inhibition curve with a large enough effect in the signal ratio in the repeat runs, not every such curve was filed as active; the % refers to the signal ratio)
Summary of the method: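 In this cell-based antagonist screen, inhibition of CDCA-driven (50 uM final) UAS-beta-lactamase expression in HEK 293T cells was measured by FRET fluorescence following 16 h compound exposure at 37 °C.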

[15] = qHTS assay to identify small molecule agonists of the farnesoid-X-receptor (FXR) signaling pathway - cell viability counter screen (AID 743218); note: nearly all actives have a fitted effect of over 45% in size
Summary of the method: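 After 16 h at 37 C with test compounds, FXR-bla HEK 293T cells were given LiveBLAzer B/G substrate for 2 h at RT and then CellTiter-Glo; luminescence was taken after 30 min.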

[16] = qHTS assay to identify small molecule antagonists of the farnesoid-X-receptor (FXR) signaling pathway - cell viability counter screen (AID 743221; active = well fitted cell-killing curve with a large enough effect in the repeat runs, not every such curve was filed as active; note: nearly all actives have a fitted effect of over 50% in size)
Summary of the method: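 Luminescence from CellTiter-Glo measures cytotoxicity in GeneBLAzer FXR-UAS-bla HEK 293T cells. Cells were exposed to compounds with 50 uM chenodeoxycholic acid (final) for 16 h at 37 C, in wells also used for the reporter readout.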

[17] = biological target: Peroxisome proliferator-activated receptor delta (Homo sapiens) (UniProt Q03181); assay: qHTS assay to identify small molecule agonists of the peroxisome proliferator-activated receptor delta (PPARd) signaling pathway (AID 743212; calls by dose curve)
Summary of the method: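 HEK293H UAS-bla reporter cells, human PPARd system; compounds delivered in DMSO after 5 h plating, then at 37 C. Beta-lactamase FRET read, 2 h RT substrate step.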

[18] = biological target: Bile acid receptor (Homo sapiens) (UniProt Q96RI1); assay: qHTS assay to identify small molecule agonists of the farnesoid-X-receptor (FXR) signaling pathway (AID 743220; active = well fitted activation curve with a large enough effect in the signal ratio in the repeat runs, not every such curve was filed as active; the % refers to the signal ratio)
Summary of the method: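 Beta-lactamase reporter under UAS control in GeneBLAzer FXR HEK 293T cells (5000/well) measured with LiveBLAzer FRET substrate after 2 h at room temperature. Compound exposure lasted 16 h at 37C.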

[19] = biological target: Vitamin D3 receptor (Homo sapiens) (UniProt P11473); assay: qHTS assay to identify small molecule agonists of the vitamin D receptor (VDR) signaling pathway (AID 743222; calls by dose curve)
Summary of the method: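 VDR-bla cells were seeded, left 4 h, treated with compounds in DMSO for 16 h, incubated 2 h at RT with B/G FRET substrate, and read for fluorescence.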

[20] = biological target: Vitamin D3 receptor (Homo sapiens) (UniProt P11473); assay: qHTS assay to identify small molecule antagonists of the vitamin D receptor (VDR) signaling pathway (AID 743223; active = well fitted inhibition curve with a large enough effect in the signal ratio in the repeat runs, not every such curve was filed as active; the % refers to the signal ratio)
Summary of the method: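 Antagonist mode uses 1alpha,25-dihydroxyvitamin D3 at 3 nM final as stimulus. VDR-bla cells receive compounds in DMSO, incubate 16 h at 37C, then a beta-lactamase FRET substrate for 2 h at room temperature before fluorescence measurement.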

Measured: Potency

Chain of Peroxisome proliferator-activated receptor gamma (Homo sapiens) (P37231 whole entry, looked up): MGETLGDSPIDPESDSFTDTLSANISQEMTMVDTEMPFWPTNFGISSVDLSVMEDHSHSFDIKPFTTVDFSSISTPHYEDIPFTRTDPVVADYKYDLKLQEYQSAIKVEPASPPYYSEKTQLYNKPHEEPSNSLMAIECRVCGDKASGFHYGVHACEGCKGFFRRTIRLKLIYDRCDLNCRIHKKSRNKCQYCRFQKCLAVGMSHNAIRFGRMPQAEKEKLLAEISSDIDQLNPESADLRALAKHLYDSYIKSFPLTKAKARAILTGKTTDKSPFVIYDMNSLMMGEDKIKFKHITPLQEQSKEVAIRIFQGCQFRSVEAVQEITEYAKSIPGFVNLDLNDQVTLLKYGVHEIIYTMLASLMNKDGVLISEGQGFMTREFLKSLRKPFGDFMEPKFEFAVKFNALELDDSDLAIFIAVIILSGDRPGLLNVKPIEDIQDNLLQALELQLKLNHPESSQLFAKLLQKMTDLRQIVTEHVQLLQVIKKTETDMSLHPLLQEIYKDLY
Chain of Bile acid receptor (Homo sapiens) (Q96RI1 whole entry, looked up): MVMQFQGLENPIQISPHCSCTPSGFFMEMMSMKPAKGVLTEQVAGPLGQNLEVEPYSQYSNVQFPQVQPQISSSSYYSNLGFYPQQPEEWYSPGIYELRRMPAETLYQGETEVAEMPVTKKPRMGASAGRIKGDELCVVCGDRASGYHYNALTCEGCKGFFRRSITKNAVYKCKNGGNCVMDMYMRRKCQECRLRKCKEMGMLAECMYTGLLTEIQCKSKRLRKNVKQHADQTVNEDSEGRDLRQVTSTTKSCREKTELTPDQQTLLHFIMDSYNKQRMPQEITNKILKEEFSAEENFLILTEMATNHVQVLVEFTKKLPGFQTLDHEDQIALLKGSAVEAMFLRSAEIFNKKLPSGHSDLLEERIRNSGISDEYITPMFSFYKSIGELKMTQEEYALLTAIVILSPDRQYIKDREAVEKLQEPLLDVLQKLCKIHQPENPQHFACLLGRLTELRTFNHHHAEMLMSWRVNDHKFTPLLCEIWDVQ
Chain of Peroxisome proliferator-activated receptor delta (Homo sapiens) (Q03181 whole entry, looked up): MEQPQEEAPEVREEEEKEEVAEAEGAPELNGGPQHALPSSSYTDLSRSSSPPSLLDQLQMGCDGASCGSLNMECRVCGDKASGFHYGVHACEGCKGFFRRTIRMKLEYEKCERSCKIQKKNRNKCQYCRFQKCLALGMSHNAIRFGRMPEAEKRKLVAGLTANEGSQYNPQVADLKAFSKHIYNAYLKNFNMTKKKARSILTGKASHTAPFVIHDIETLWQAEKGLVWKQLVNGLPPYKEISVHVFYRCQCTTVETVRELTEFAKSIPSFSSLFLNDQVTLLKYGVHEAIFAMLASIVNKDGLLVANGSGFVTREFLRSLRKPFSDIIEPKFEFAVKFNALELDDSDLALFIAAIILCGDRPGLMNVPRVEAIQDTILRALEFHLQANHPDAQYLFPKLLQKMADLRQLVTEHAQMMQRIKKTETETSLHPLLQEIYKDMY
Chain of Aryl hydrocarbon receptor (Homo sapiens) (P35869 whole entry, looked up): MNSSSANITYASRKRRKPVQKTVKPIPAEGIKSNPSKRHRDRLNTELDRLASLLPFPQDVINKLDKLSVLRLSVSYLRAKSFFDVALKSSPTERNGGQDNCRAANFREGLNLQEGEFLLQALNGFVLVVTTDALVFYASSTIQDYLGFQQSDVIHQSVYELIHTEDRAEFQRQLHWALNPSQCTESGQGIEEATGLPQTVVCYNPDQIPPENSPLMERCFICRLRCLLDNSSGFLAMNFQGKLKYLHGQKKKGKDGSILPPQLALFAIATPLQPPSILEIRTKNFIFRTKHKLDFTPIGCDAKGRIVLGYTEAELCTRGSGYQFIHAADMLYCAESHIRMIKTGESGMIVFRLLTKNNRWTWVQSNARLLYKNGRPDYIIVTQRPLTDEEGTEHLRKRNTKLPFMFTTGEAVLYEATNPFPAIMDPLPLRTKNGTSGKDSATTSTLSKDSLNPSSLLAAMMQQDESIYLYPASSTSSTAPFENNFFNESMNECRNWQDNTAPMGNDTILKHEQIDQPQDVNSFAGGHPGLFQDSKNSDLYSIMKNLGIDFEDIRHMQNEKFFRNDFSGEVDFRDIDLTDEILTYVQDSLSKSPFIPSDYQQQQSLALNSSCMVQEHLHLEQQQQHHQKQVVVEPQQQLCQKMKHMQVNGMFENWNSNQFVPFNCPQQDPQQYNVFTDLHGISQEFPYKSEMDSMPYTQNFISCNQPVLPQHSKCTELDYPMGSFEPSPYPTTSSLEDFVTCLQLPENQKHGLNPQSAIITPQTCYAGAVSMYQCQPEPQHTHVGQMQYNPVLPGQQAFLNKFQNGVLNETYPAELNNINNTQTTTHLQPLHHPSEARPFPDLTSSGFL
Chain of Vitamin D3 receptor (Homo sapiens) (P11473 whole entry, looked up): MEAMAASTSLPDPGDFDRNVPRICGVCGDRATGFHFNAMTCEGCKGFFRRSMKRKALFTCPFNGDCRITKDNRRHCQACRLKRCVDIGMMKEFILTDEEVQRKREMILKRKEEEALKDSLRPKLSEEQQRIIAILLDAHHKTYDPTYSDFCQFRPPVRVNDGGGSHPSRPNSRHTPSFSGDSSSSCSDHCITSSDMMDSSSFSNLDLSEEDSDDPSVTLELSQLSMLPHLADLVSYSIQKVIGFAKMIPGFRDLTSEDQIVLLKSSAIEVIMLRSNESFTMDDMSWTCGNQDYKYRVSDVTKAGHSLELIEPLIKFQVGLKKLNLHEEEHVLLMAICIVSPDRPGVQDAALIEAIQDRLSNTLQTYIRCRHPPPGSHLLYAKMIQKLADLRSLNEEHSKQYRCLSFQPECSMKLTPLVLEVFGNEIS

Cc1cc2c(cc1S(N)(=O)=O)S(=O)(=O)CCC2
not listed: [17] | [18] | [19] | [20]
inactive: all other assays above

CC(C)(C)NCCNC(C)(C)C
not listed: [9] | [20]
inactive: all other assays above

CCCCC(CC)COC(=O)c1ccccc1O (stereo not drawn)
not listed: [9] | [14] | [18]
inactive: all other assays above

CC(=O)OCC(CCn1cnc2cnc(N)nc21)COC(C)=O
not listed: [10] | [14] | [18]
inactive: all other assays above

Nc1cc(=O)[nH]c(N)n1
not listed: [13] | [15] | [17]
inactive: all other assays above

C=COCC1CCC(CO)CC1 (stereo not drawn)
not listed: [13]
inactive: all other assays above

Cc1ccc(=O)n(-c2ccccc2)c1
not listed: [10] | [13] | [14] | [16] | [17] | [18]
inactive: all other assays above

NS(=O)(=O)c1ccc(C(=O)O)cc1
not listed: [10] | [13] | [19] | [20]
inactive: all other assays above

COc1cc(C(=O)N2CCCCCCC2)cc(OC)c1OC
not listed: [12] | [15] | [20]
inactive: all other assays above

CC(=O)CC(C)(C)C1CCCCC1
not listed: [14] | [15] | [18] | [19] | [20]
inactive: all other assays above

CO[Si](CCCOCC1CO1)(OC)OC (stereo not drawn)
not listed: [13] | [14] | [20]
inactive: all other assays above

Cc1cccn2c(=O)c(-c3nnn[nH]3)cnc12
not listed: [13] | [14] | [15] | [18] | [19] | [20]
inactive: all other assays above

CCN(CC)CCNC(=O)c1cc(S(C)(=O)=O)ccc1OC
not listed: [9] | [14] | [18] | [19] | [20]
inactive: all other assays above

O=C1OC(=O)C2CCCCC12 (stereo not drawn)
not listed: [13] | [14] | [15] | [16] | [17] | [18]
inactive: all other assays above

Nc1ccccc1S(=O)(=O)O
not listed: [14] | [18]
inactive: all other assays above

N=c1nc(N2CCCCC2)cc(N)n1O
not listed: [10] | [15] | [19] | [20]
inactive: all other assays above

CC(C)(O)C(=O)c1ccccc1
not listed: [12] | [13] | [20]
inactive: all other assays above

CCCc1cc(C(N)=S)ccn1
not listed: [13] | [14] | [15] | [16] | [17] | [18] | [19] | [20]
inactive: all other assays above

CCC(C)C1CCCCC1=O (stereo not drawn)
not listed: [10] | [13] | [14] | [18] | [20]
inactive: all other assays above

O=c1[nH]c(=O)n([C@H]2C[C@H](O)[C@@H](CO)O2)cc1I
not listed: [14] | [16] | [18]
inactive: all other assays above

OCCOc1ccc(OCCO)cc1
not listed: [10] | [13] | [17] | [18]
inactive: all other assays above

CC(C[N+](C)(C)C)OC(N)=O (stereo not drawn)
not listed: [9] | [16] | [19] | [20]
inactive: all other assays above

C[C@@H]1CCN(C(=O)[C@H](CCCN=C(N)N)NS(=O)(=O)c2cccc3c2NC[C@H](C)C3)[C@@H](C(=O)O)C1
not listed: [10] | [14] | [18] | [19] | [20]
inactive: all other assays above

OC[C@]1(O)OC[C@@H](O)[C@H](O)[C@@H]1O
not listed: [10] | [14] | [18]
inactive: all other assays above

COC(C)(C)CCCC(C)CC=O (stereo not drawn)
not listed: [10]
inactive: all other assays above

Nc1nc2c(ncn2COC(CO)CO)c(=O)[nH]1
not listed: [10] | [14] | [18]
inactive: all other assays above

CCO[Si](CCC1CCC2OC2C1)(OCC)OCC (stereo not drawn)
inactive: all assays above

Cn1cc(S(C)=O)c(=O)c2ccc(F)cc21 (stereo not drawn)
not listed: [9]
inactive: all other assays above

C=C[Si](OC(=C)C)(OC(=C)C)OC(=C)C
not listed: [10] | [13]
inactive: all other assays above

O=c1cc(CO)occ1O
not listed: [13] | [14] | [15] | [18]
inactive: all other assays above

COc1c(N2C[C@@H]3CCCN[C@@H]3C2)c(F)cc2c(=O)c(C(=O)O)cn(C3CC3)c12
not listed: [15] | [19] | [20]
inactive: all other assays above

C[C@H]1C[C@@H](O)CC(C)(C)C1
not listed: [10] | [11] | [15]
inactive: all other assays above
